Compounds with a hit are over-represented: about 1.2% of the library has one in this group of screens.
GRK2 inh: blocks RNA aptamer binding to human GRK2. bead flow cytometry, FAM-aptamer displacement from GRK2. inhibition of aptamer binding, % at 10 µM. 330,000 tested, 0.59% active. AID 488847;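 active means inhibition of aptamer binding above 40%, roughly 3 SD of noise, on plates passing a quality check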;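 further: median bead fluorescence of bound FAM aptamer so fluorescent compounds give negative values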
Target sequence (P25098 whole entry, looked up): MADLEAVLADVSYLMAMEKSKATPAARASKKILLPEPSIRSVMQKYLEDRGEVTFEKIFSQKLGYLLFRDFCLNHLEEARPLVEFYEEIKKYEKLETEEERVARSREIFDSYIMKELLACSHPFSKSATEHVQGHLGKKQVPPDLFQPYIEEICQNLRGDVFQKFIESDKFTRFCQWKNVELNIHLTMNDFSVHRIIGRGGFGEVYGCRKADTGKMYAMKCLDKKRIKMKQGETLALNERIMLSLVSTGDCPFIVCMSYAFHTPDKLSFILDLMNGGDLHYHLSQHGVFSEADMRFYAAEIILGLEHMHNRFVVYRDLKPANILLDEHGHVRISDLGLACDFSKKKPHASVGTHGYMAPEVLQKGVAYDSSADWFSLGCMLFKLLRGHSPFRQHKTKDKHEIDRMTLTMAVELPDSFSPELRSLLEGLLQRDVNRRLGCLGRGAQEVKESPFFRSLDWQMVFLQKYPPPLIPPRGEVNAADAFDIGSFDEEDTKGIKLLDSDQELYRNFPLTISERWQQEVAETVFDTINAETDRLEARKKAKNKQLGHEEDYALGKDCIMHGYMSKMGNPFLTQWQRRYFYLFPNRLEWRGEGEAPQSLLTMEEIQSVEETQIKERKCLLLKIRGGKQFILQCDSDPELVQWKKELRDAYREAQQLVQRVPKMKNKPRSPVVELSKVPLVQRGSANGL
Platelet DG rel: platelet dense granule release activity; 300,000 tested, 0.22% active; AID 1663; inhibition, %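 (compounds screened at 7.5 µM in platelet-rich plasma)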; human platelet-rich plasma, SFLLRN dense granule ATP release, luminescence;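 active means mean replicate score, as percent of positive control, at or above 50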
MIN6 prolif: inducers of beta-cell replication in MIN6 cells | MIN6 cells proliferation, ATPlite luminescence, 48 h; cells starved in 0.2% serum; 100% = growth in 10% serum | proliferation, % at 10 µM | 330,000 tested, 0.29% active | AID 2380;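 active means compounds whose signal lies at least 3.5 SD above the mean of all wells on their plate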;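 further: 0% = DMSO-treated cells in low-serum medium and 100% = 10% serum control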
NTR1 agonist: agonists of human neurotensin receptor NTR1; P30989; NTR1-U2OS beta-arrestin-GFP spot imaging, agonist mode; activation, % at 20 µM; 330,000 tested, 0.17% active; AID 493036;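 active means activation at or above 40% of the spot to cytoplasm intensity ratio, with at least 20 cells analyzed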;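 further: 0% = DMSO without peptide and 100% = 100 nM NTR1 peptide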
GRK2 inh confirm: confirmation of human GRK2 inhibitors displacing RNA aptamer; shares compounds with GRK2 inh; bead-bound GRK2, FAM-aptamer displacement, flow cytometry; aptamer displacement, % at 10 µM; 2,000 tested, 4% active; AID 504451;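 active means aptamer displacement above 40%, near three times the noise of non-fluorescent compounds, on plates passing quality checks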;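 further: negative values mostly reflect intrinsic compound fluorescence rather than true enhancement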
FAM quench CP1: counter-screen for GRK2 aptamer inhibitors: fluorescent aptamer quenchers. shares compounds with GRK2 inh. Carboxyfluorescein RNA aptamer on beads, flow cytometry quenching; stronger effect = lower value. fluorescence response (% of DMSO), % at 10 µM. 2,000 tested, under 10 active;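 active means compounds that quench the bead-bound fluorescent RNA probe, cutting fluorescence to under half of the solvent control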;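 further: counterscreen run without GRK2 so only probe quenching by compound is measured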
* marks the source's active call; other numbers are inactive results.

Results for O=C(O)c1ccc(-n2cccc2/C=N\NC(=O)c2cc3cc(Br)ccc3o2)cc1 ?
GRK2 inh: 58*; Platelet DG rel: 6; MIN6 prolif: -3; NTR1 agonist: 0; GRK2 inh confirm: 35; FAM quench CP1: 97

How did Cc1ccc(F)c(C2C3C=CCC(c4cccc(-c5ccc(N(C)C)cc5)c4)C3C(=O)N2Cc2ccccc2)c1 (configuration not stated) do in these assays?
GRK2 inh: 0; Platelet DG rel: -5; MIN6 prolif: -6; NTR1 agonist: 1; GRK2 inh confirm: 5; FAM quench CP1: 96

How did COCCCn1c(SCC(=O)N(C)C)nnc1-c1ccccc1 do in these assays?
GRK2 inh: 99*; Platelet DG rel: 12; MIN6 prolif: -2; NTR1 agonist: 1; GRK2 inh confirm: -2; FAM quench CP1: 98

What do the screens show for `O=C(NC(NC1CCS(=O)(=O)C1)C(Cl)(Cl)Cl)c1cccc(Cl)c1` (configuration not stated)?
GRK2 inh: 51*; Platelet DG rel: 7; MIN6 prolif: 1; NTR1 agonist: 1; GRK2 inh confirm: -1; FAM quench CP1: 95

What do the screens show for `COc1ccc(CC(=O)NCc2ccc3c(c2)cc(C)n3C)cc1OC`?
GRK2 inh: 0; Platelet DG rel: 12; MIN6 prolif: 3; NTR1 agonist: 1; GRK2 inh confirm: 2; FAM quench CP1: 97

What do the screens show for `Cc1cc2cc(CNC(=O)c3ccc4c(c3)OCO4)ccc2n1C`?
GRK2 inh: 22; Platelet DG rel: 6; MIN6 prolif: -3; NTR1 agonist: 0; GRK2 inh confirm: 4; FAM quench CP1: 94

How did N/C(=N\OC(=O)c1cc(Cl)ccc1Cl)c1ccccn1 do in these assays?
GRK2 inh: 100*; Platelet DG rel: 7; MIN6 prolif: -5; NTR1 agonist: 2; GRK2 inh confirm: -2; FAM quench CP1: 102

How did CC1=NOC(=O)/C1=C\c1ccc(-c2ccccc2Br)o1 do in these assays?
Platelet DG rel: 8

How did Cc1cccc(-c2oc3ccc(-c4ccc5c(c4)OCO5)cc3c2C(=O)OCc2ccc(O)cc2)c1 do in these assays?
GRK2 inh: 0; Platelet DG rel: 0; MIN6 prolif: -8; NTR1 agonist: 24

How did CCc1ccc(N2C(=O)CN(Cc3cccs3)C2=S)cc1 do in these assays?
GRK2 inh: 0; Platelet DG rel: 12; MIN6 prolif: -6; NTR1 agonist: 7

How did Cc1ccc(N2C(=O)N(CC(=O)Nc3ccc(F)c(F)c3)C(=O)C2C)cc1 (configuration not stated) do in these assays?
GRK2 inh: 100*; Platelet DG rel: -1; MIN6 prolif: 1; NTR1 agonist: 0; GRK2 inh confirm: 3; FAM quench CP1: 98

Results for CCN1C(N(C)C)=NC[C@@H]1Cc1ccccc1 ?
GRK2 inh: 73*; MIN6 prolif: 1; NTR1 agonist: -4; GRK2 inh confirm: -1; FAM quench CP1: 104

How did CCOC(=O)c1c(-c2cccs2)csc1NC(=O)CSc1ncn[nH]1 do in these assays?
GRK2 inh: 90*; Platelet DG rel: -15; MIN6 prolif: -4; NTR1 agonist: 28; GRK2 inh confirm: 0; FAM quench CP1: 100

What do the screens show for `O=C(NCC1CCCO1)C1CCCN1C(=O)Nc1ccc(Cl)c(Cl)c1` (configuration not stated)?
GRK2 inh: 53*; Platelet DG rel: -2; MIN6 prolif: 0; NTR1 agonist: -2; GRK2 inh confirm: -5; FAM quench CP1: 99

What do the screens show for `COc1ccc(S(=O)(=O)N2CCOCC2)cc1NC(=O)CSc1nnc(N)s1`?
GRK2 inh: 0; Platelet DG rel: -2; MIN6 prolif: -1; NTR1 agonist: 0

How did CCOc1ncccc1C(=O)OCC(=O)Nc1ccc2c(c1)CCC2 do in these assays?
GRK2 inh: 24; MIN6 prolif: -1; NTR1 agonist: 2; GRK2 inh confirm: 0; FAM quench CP1: 108

How did Clc1cccc(CN2CCSCC2)c1 do in these assays?
GRK2 inh: 99*; Platelet DG rel: -6; MIN6 prolif: 0; NTR1 agonist: 1; GRK2 inh confirm: 34; FAM quench CP1: 102

How did Cc1ccsc1CN(C)C(=O)CN1C(=O)NC2(CCCc3ccccc32)C1=O (configuration not stated) do in these assays?
GRK2 inh: 3; MIN6 prolif: -1; NTR1 agonist: 0

How did O=C(CCN1C(=O)C2CCCCC2C1=O)N1CCN(S(=O)(=O)c2c(F)cccc2F)CC1 (configuration not stated) do in these assays?
GRK2 inh: 13; Platelet DG rel: -5; MIN6 prolif: 3; NTR1 agonist: 0

Results for C[C@H]1CN=C(N(C)C)N1CCCC1CCCC1 ?
GRK2 inh: 42*; MIN6 prolif: 0; NTR1 agonist: -6; GRK2 inh confirm: -5; FAM quench CP1: 100

How did COc1ccc(CN(C)C(=O)Cn2ccc(NC(=O)OCc3ccccc3)nc2=O)cc1OC do in these assays?
GRK2 inh: 2; MIN6 prolif: 3; NTR1 agonist: 0

What do the screens show for `CCC(C(=O)NCCCN1CCN(C)CC1)n1nc(C)c2sc3ccccc3c2c1=O` (configuration not stated)?
GRK2 inh: 1; Platelet DG rel: 6; MIN6 prolif: -2; NTR1 agonist: 0

Results for COc1cc(CCC(=O)Nc2nccs2)cc(OC)c1OC ?
GRK2 inh: 4; Platelet DG rel: 2; MIN6 prolif: 2; NTR1 agonist: 1; GRK2 inh confirm: -1; FAM quench CP1: 97

Results for COc1ccccc1/C=C/C(=O)OCC(=O)NC1CCCCCCC1 ?
GRK2 inh: 0; MIN6 prolif: 0; NTR1 agonist: 0

Results for CC(C)C(C(=O)NC1CCCC1)N(CC1CCCO1)C(=O)CNS(=O)(=O)c1ccccc1 (configuration not stated) ?
GRK2 inh: 1; Platelet DG rel: -1; MIN6 prolif: 1; NTR1 agonist: -1

What do the screens show for `Cc1ccccc1-c1nc(CN2CCCC(C(=O)NCCCN3CCOCC3)C2)c(C)o1` (configuration not stated)?
GRK2 inh: 0; Platelet DG rel: 1; MIN6 prolif: -1; NTR1 agonist: -1

What do the screens show for `COC(=O)[C@]1(C)N[C@H](CN(C)C(=O)Nc2ccc(C)cc2)[C@@H]2C(=O)N(C)C(=O)[C@@H]21`?
GRK2 inh: 0; MIN6 prolif: 0; NTR1 agonist: -1

How did Cc1cccc(Cl)c1NNC(=O)Nc1c([N+](=O)[O-])c(C)nn1C do in these assays?
GRK2 inh: 44*; Platelet DG rel: 8; MIN6 prolif: -2; NTR1 agonist: 0; GRK2 inh confirm: 0; FAM quench CP1: 100

Results for Cc1nc(N2CCN(Cc3ccc(Cl)cc3)CC2)c2oc3ccccc3c2n1 ?
Platelet DG rel: 1; MIN6 prolif: -3; NTR1 agonist: 8

How did COc1ccc(C2=NS(=O)(=O)N(C)C(C(=O)Nc3ccc(OC)c(OC)c3)=C2)cc1 do in these assays?
GRK2 inh: 2; Platelet DG rel: 3; MIN6 prolif: 1; NTR1 agonist: 2

Results for O=C(O)CCc1ccc(-c2ccc(F)cc2)n1CC(=O)O ?
GRK2 inh: 6; Platelet DG rel: -3; MIN6 prolif: 0; NTR1 agonist: 0

Screening data: PubChem, several laboratories
